Inconclusive results are not listed. A call without a number means that no potency is given here. Active and inactive are the calls of the source. The call rests on the fitted dose curve; in most records, active means well fitted inhibition curve with a large enough effect; inconclusive means small, poorly fitted or top-dose-only effect; inactive means no such curve, though single readings can be large or run the other way.

Chain of Nicotinamide N-methyltransferase (Homo sapiens) (P40261 whole entry, looked up): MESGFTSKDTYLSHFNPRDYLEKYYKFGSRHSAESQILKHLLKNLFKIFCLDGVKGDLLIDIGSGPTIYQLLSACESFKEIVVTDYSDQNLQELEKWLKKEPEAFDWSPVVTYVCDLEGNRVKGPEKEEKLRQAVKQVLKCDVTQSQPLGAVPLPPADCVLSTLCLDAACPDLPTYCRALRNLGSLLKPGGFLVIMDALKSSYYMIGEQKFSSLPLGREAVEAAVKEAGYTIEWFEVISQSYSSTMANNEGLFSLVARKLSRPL

For the test, the target named is Nicotinamide N-methyltransferase (Homo sapiens) (UniProt P40261). As to the kind of experiment: qHTS Assay for Inhibitors of N-terminal methyltransferase 1 (NTMT1): NNMT MTaseGlo counterscreen assay. The following applies: NNMT enzyme, MTase-Glo luminescence counterscreen; series mostly up to 57.1 µM. Summed up:
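Luminescent MTase-Glo read-out of SAH from nicotinamide methylation: 1 µM nicotinamide, 100 µM SAM, 125 nM NNMT, 30 min RT after ~15 min compound preincubation. Values normalized to no-enzyme/DMSO controls, Hill-fitted.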
Background: qHTS replaces the single test concentration by a dilution series.
For the molecule `CC(=O)c1ccc2c(c1)N(CCCN(C)C)c1ccccc1S2`, the Potency entry was “inactive”. Then `COc1cc(/C=C(\C#N)C(=O)c2ccc(O)c(O)c2)cc(I)c1O`, with “inactive”; and `Nc1[nH]c(=O)nc2c1ncn2C1OC(CO)C(O)C1O` (configuration not stated), with “inactive”; and `CC#C[C@]1(O)CC[C@H]2[C@@H]3CCC4=CC(=O)CCC4=C3[C@@H](c3ccc(N(C)C)cc3)C[C@@]21C`, with “inactive”. In the case of `N[C@@H](Cc1c[nH]c2ccc(O)cc12)C(=O)O`, the Potency result is “inactive”. Then `OCC1OC(n2cnc3c(NCc4ccco4)ncnc32)C(O)C1O` (configuration not stated), with “inactive”; and `CCCc1cc(C)[nH]c(=O)c1CNC(=O)c1cc(-c2ccc(N3CCN(C(C)C)CC3)nc2)cc2c1cnn2C(C)C`, with “inactive”.

Take `CCN1CCC[C@H]1CNC(=O)c1cc(S(N)(=O)=O)ccc1OC`: the Potency result was “inactive”. Then `Nc1nc(Cl)nc2c1ncn2[C@@H]1O[C@H](COP(=O)(O)OP(=O)(O)OP(=O)(O)O)[C@@H](O)[C@H]1O`, with “inactive”. With `N#CC(C#N)=C(N)/C(C#N)=C/c1ccc(O)cc1`, the Potency result was “inactive”. For the molecule `O=C(Nc1ccc([N+](=O)[O-])cc1Cl)c1cc(Cl)ccc1O`, the Potency result was “inactive”.

Turning to `Cc1cc(C)c(/C=C2\C(=O)Nc3ccccc32)[nH]1`, the Potency entry is “inactive”. Regarding `CN(C)CCCc1cc(C(=O)Nc2ccc(-c3ccncc3)cc2)ccc1O`, the Potency result was “inactive”. For the molecule `O=C1NC(=O)C(c2ccccc2[N+](=O)[O-])=C1Nc1ccc(O)c(Cl)c1`, the Potency entry was “inactive”. Then `CCN1C(=O)C=CC1=O`, with “inactive”; and `O=[N+]([O-])c1ccc(-c2nc(-c3ccc(F)cc3)c(-c3ccncc3)[nH]2)cc1`, with “inactive”. On to `COc1cc2c(NC3CCN(CC4CCCCC4)CC3)nc(N3CCCCC3)nc2cc1OCCCN1CCCCC1`, for which the Potency entry is “inactive”.

The values are drawn from PubChem BioAssay AID1347146 (National Center for Advancing Translational Sciences (NCATS), 2019).
